Screening data: PubChem, Sanford-Burnham Center for Chemical Genomics
SENP6 inh – inhibitors of human SENP6 protease; Q9GZR1; Recombinant SENP6 catalytic domain, aminoluciferin luminescence; inhibition, % at 10 µM; 330,000 compounds, 1.8% hits;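 active = inhibition above about 50% at the single tested dose, limit read from the data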;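 note: plate controls were DMSO wells with enzyme for no effect and DMSO wells lacking enzyme for full effect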
SENP7 block – blocks the human protease SENP7 | recombinant SENP7, Z-RLRGG-aminoluciferin luminescence, 40 min | inhibition, % at 5 µM | Q9BQF6 | AID 434973 | 330,000 compounds, 1.5% hits;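 active = inhibition above about 50% at the single test dose, limit read from the data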;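 note: plate controls were DMSO with enzyme for no effect and no enzyme buffer wells for full effect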
Target sequence (Q9BQF6 706-1050 limits assumed): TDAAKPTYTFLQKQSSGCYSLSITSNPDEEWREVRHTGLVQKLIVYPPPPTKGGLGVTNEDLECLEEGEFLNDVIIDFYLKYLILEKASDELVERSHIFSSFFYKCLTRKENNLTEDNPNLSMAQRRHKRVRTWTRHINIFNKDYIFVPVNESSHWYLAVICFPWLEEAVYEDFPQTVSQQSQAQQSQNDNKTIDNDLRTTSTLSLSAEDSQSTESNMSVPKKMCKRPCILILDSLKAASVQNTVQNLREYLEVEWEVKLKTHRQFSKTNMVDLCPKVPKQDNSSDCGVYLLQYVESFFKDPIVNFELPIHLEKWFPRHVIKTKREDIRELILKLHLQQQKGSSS
SENP8 block-1 – inhibitors of human SENP8 protease | Q96LD8 | recombinant SENP8, Nedd8 substrate fluorescence | inhibition, % at 20 µM | 360,000 compounds, 0.64% hits; in the data active = inhibition mostly above about 40%, no sharp cut-off; inactive = mostly below about 27%
SENP8 block-2 – blocks the human protease SENP8; purified SENP8, Z-RLRGG-aminoluciferin cleavage, luminescence; inhibition, % at 10 µM; 330,000 compounds, 1.2% hits; in the data active = inhibition above about 50%
PPC-1+TRAIL kill – kills PPC-1 cancer cells in the presence of TRAIL; PPC-1 cells + TRAIL, ATPLite viability luminescence; cell killing (% activity), % at 4 µM or 5 µM; 220,000 compounds, 0.41% hits;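 active = cell killing above 50% in the first pass at 4 µM, then a duplicate retest at 5 µM averaging 50% or more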;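 note: plate controls were cells with TRAIL plus DMSO for no effect and medium-only wells lacking cells for full effect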
C8 TRAIL sens – caspase-8 TRAIL sensitization; NB7+C8 cells + TRAIL, ATPlite viability luminescence; 360,000 compounds, 1% hits; inhibition (viability loss, TRAIL sensitization), % at 10 µM;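 active = compounds causing at least 50% loss of cell viability in the single-dose screen, relative to plate controls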
SENP8 conf – confirmation of human SENP8 protease inhibitors | shares compounds with SENP7 block | 6,200 compounds, 40% hits | Recombinant SENP8, Z-RLRGG-aminoluciferin luminescence, 60 min | inhibition, % at 12.5 µM | AID 488912;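 active = mean inhibition across replicates above about 50%, limit read from the data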
SENP6 confirm – human SENP6 inhibition, confirmed | shares compounds with SENP7 block | recombinant SENP6, Z-RLRGG-aminoluciferin luminescence | inhibition, % at 12.5 µM | 6,200 compounds, 58% hits
SENP7 confirm – human SENP7 inhibition, confirmed; shares compounds with SENP7 block; recombinant SENP7, Z-RLRGG-aminoluciferin luminescence, 40 min; 6,200 compounds, 69% hits; inhibition, % at 12.5 µM
Casp3 select – caspase-3 inhibition (SENP selectivity assay) | AID 488918 | shares compounds with SENP7 block | 6,200 compounds, 60% hits | inhibition, % at 12.5 µM | purified caspase-3, Z-DEVD-aminoluciferin luminescence, 60 min;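 active = mean inhibition above about 50%, limit read from the data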;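 note: plate controls were enzyme with DMSO for no effect and wells without caspase-3 for full effect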
SENP luc ctr – interferes with luciferase luminescence in SENP counter-screen; shares compounds with SENP7 block; Pre-incubated SENP8/Z-RLRGG-aminoluciferin, luciferase luminescence interference; inhibition, % at 12.5 µM; 6,200 compounds, 39% hits;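 active = mean inhibition above about 50% when retested at one dose, limit read from the data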;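 note: plate controls were DMSO wells with completed reaction for no effect and substrate without enzyme for full effect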
Starred values were filed as active, the others as inactive. Compounds with a hit are over-represented: about 3% of the library has one in this group of screens.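 Rule for the calls, unless noted: active = mean inhibition above about 50% in the one-dose retest (limit read from the data); inactive = the rest.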

How did O=C(CCCO)c1ccc2c(c1)OCCO2 do in these assays?
SENP6 inh: 0.4; SENP7 block: 6.7; SENP8 block-1: 2.7; SENP8 block-2: -2.2; PPC-1+TRAIL kill: 9.0; C8 TRAIL sens: -2.0

How did OC(COC(c1ccccc1)c1ccccc1)CN1CCN(c2cccc(Cl)c2)CC1 (stereo not given) do in these assays?
SENP6 inh: 101.2*; SENP7 block: -9.8; SENP8 block-1: 3.4; SENP8 block-2: -5.5; C8 TRAIL sens: 16.3; SENP8 conf: 3.5; SENP6 confirm: -2.5; SENP7 confirm: 0.1; Casp3 select: -3.4; SENP luc ctr: -4.0

What do the screens show for `CC(=O)Nc1ccc(NC(=O)CN(c2cc(Cl)ccc2Cl)S(C)(=O)=O)cc1`?
SENP6 inh: -11.1; SENP7 block: 0.8; SENP8 block-1: 8.8; SENP8 block-2: -4.0; PPC-1+TRAIL kill: 8.3; C8 TRAIL sens: -14.9

Results for Cc1cc(N2CCN(C)CC2)nc2ccc(NC(=S)N3CCN(c4cccc(Cl)c4)CC3)cc12 ?
SENP6 inh: 1.2; SENP7 block: -4.7; SENP8 block-1: -297.5; SENP8 block-2: -2.1; PPC-1+TRAIL kill: 6.8; C8 TRAIL sens: 22.9

How did Cc1[nH]n(C(N)=S)c(=O)c1N=Nc1cccc(Cl)c1 do in these assays?
SENP6 inh: 91.2*; SENP7 block: 71.7*; SENP8 block-1: 20.5; SENP8 block-2: 89.2*; C8 TRAIL sens: -13.1; SENP8 conf: 22.8; SENP6 confirm: 40.1; SENP7 confirm: 20.2; Casp3 select: 32.2; SENP luc ctr: 10.6

What do the screens show for `O=C(NNc1nc2ccccc2o1)c1ccccc1`?
SENP6 inh: 63.8*; SENP7 block: 0.1; SENP8 block-1: 2.5; SENP8 block-2: 53.4*; PPC-1+TRAIL kill: 22.3; C8 TRAIL sens: 13.4; SENP8 conf: 16.2; SENP6 confirm: 69.4*; SENP7 confirm: 47.8; Casp3 select: 71.1*; SENP luc ctr: 44.4

How did Cc1cccc(-c2cc3nc(-c4ccccc4)cc(=O)n3[nH]2)c1 do in these assays?
SENP6 inh: 89.4*; SENP7 block: 50.6*; SENP8 block-1: -292.4; SENP8 block-2: 88.3*; C8 TRAIL sens: 43.8*; SENP8 conf: 14.2; SENP6 confirm: 74.3*; SENP7 confirm: 26.9; Casp3 select: 16.8; SENP luc ctr: 4.6

How did O=C(CN1C(=O)CSc2ccccc21)N/N=C/c1ccco1 do in these assays?
SENP6 inh: -11.3; SENP7 block: -2.9; SENP8 block-1: 13.4; SENP8 block-2: -7.8; PPC-1+TRAIL kill: 11.7; C8 TRAIL sens: 7.5

What do the screens show for `Cc1ccc(OCC(=O)N2CCCC(CCC(=O)N(C)CCc3ccccn3)C2)cc1` (stereo not given)?
SENP6 inh: 4.2; SENP7 block: -5.8; SENP8 block-1: 11.6; SENP8 block-2: 9.7; PPC-1+TRAIL kill: 4.3; C8 TRAIL sens: -5.7

How did Cn1cccc1/C=C1\Cc2ccccc2C1=O do in these assays?
SENP6 inh: -7.9; SENP7 block: 92.9*; SENP8 block-1: -255.6; SENP8 block-2: 91.9*; PPC-1+TRAIL kill: -1.8; C8 TRAIL sens: 15.8; SENP8 conf: 66.5*; SENP6 confirm: 91.0*; SENP7 confirm: 99.2*; Casp3 select: 92.7*; SENP luc ctr: 36.1

Results for COCCNC(=O)CSC1=N/C(=C/c2ccc(Cl)c(Cl)c2)C(=O)N1c1ccccc1F ?
SENP6 inh: 1.8; SENP7 block: 0.4; SENP8 block-1: -403.1; SENP8 block-2: 3.0; PPC-1+TRAIL kill: 4.7; C8 TRAIL sens: -2.6

What do the screens show for `O=C(Nc1ccc(Cl)cn1)c1cccc(F)c1`?
SENP6 inh: 90.8*; SENP7 block: 89.3*; SENP8 block-1: 16.9; SENP8 block-2: 73.3*; PPC-1+TRAIL kill: -10.5; C8 TRAIL sens: 23.3; SENP8 conf: 82.6*; SENP6 confirm: 84.6*; SENP7 confirm: 96.6*; Casp3 select: 91.6*; SENP luc ctr: 80.6*
